From the supplement of paper PMC11732987, “Enantioselective OTUD7B fragment discovery through chemoproteomics screening and high-throughput optimisation” (Communications Chemistry, 2025)

Tests used:
Test in all cases: log2 ratio of Biotin-Ahx-Ub-VS probe labelling (fragment/DMSO); higher = less target engagement (more negative = stronger competition), active = hit call of the paper (q ≤ 0.05, log2 ratio ≤ -1)
Conditions in all cases: compound concentration: 200 uM; treatment time: 3 h
[1] = biological target: T1, USP42 (UniProt Q9H9J4)
T1 sequence (whole entry): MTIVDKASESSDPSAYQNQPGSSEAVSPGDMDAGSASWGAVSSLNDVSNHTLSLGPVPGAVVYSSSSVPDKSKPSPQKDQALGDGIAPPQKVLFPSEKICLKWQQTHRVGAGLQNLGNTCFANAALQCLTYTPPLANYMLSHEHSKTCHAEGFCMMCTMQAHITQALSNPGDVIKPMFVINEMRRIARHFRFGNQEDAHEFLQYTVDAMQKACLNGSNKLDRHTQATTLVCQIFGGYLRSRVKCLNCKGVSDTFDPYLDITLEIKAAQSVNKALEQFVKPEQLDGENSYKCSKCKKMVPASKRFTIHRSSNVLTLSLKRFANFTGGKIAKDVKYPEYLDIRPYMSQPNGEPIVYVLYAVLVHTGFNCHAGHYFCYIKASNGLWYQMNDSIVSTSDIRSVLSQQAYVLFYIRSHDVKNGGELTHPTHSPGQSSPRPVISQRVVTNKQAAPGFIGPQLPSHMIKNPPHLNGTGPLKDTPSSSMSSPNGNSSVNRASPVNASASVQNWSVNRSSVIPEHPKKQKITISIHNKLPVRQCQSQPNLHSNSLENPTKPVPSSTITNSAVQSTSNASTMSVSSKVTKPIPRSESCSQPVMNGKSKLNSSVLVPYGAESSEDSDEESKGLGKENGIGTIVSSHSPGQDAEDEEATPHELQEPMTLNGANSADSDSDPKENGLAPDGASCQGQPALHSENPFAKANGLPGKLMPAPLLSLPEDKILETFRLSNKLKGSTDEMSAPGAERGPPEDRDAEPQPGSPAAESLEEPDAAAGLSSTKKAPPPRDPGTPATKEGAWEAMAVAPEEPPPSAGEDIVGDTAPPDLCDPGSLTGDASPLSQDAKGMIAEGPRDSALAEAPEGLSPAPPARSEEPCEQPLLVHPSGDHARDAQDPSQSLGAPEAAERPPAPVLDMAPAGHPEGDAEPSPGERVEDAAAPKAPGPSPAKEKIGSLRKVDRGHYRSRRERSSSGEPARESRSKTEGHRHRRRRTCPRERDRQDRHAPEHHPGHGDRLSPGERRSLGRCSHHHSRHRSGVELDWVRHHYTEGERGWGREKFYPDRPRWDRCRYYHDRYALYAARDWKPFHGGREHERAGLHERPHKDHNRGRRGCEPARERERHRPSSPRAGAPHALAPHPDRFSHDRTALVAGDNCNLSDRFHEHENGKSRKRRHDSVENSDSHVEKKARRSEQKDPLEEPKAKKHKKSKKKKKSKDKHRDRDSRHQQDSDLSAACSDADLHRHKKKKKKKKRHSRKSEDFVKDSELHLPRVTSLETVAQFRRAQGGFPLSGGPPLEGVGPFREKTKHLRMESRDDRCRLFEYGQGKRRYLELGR
Outline: (§1)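 Using Biotin-Ahx-Ub-VS at 0.5 µM final for 1 h, DUBs were labelled in HEK293T lysate (495 µg per sample) that had first been treated in triplicate with fragment at 200 µM or vehicle for 3 h. NeutrAvidin enrichment, LysC and trypsin digestion and diaPASEF LC-MS/MS followed. Spectronaut label-free quantities were global-median-normalised. Values are average log2 fragment/vehicle ratios by unpaired t-test, using proteins with ≥2 unique peptides.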

[2] = biological target: USP46 (UniProt P62068)
Outline: as §1

[3] = biological target: T2, USP47 (UniProt Q96K76)
T2 sequence (whole entry): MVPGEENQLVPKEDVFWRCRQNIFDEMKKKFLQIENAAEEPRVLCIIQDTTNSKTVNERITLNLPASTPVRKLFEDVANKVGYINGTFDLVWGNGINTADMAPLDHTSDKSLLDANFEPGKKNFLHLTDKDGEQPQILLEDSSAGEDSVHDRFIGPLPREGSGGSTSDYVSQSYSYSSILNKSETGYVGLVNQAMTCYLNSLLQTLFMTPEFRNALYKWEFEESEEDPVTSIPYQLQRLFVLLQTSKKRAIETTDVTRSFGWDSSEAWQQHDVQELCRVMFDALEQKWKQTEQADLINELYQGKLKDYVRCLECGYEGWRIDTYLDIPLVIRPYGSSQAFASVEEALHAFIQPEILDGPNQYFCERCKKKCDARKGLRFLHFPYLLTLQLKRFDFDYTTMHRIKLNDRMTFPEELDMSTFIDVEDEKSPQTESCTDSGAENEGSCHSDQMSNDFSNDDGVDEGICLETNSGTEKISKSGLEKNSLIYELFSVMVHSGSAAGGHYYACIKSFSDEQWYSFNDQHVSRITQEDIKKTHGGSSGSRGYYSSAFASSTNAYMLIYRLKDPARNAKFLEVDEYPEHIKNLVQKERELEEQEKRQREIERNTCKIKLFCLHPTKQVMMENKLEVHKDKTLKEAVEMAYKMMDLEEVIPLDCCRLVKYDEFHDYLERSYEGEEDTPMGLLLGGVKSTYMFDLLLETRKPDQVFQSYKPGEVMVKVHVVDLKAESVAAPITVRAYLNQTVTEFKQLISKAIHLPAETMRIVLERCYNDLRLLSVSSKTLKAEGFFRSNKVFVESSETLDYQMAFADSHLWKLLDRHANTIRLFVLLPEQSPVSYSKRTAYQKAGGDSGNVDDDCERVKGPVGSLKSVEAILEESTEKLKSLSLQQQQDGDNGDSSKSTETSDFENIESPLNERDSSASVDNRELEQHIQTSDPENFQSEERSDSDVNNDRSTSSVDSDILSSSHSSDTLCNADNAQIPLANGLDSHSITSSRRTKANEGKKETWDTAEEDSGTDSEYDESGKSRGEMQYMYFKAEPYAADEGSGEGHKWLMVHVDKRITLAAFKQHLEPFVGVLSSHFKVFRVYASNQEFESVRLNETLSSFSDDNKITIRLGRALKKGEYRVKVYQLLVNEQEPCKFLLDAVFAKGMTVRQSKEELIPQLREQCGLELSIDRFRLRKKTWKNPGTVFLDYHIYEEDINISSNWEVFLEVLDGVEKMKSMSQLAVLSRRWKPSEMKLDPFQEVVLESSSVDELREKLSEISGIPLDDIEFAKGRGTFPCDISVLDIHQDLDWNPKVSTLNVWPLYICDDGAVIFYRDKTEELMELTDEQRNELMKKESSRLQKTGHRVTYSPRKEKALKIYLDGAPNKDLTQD
Outline: as §1

[4] = biological target: T3, USP48 (UniProt Q86UV5)
T3 sequence (whole entry): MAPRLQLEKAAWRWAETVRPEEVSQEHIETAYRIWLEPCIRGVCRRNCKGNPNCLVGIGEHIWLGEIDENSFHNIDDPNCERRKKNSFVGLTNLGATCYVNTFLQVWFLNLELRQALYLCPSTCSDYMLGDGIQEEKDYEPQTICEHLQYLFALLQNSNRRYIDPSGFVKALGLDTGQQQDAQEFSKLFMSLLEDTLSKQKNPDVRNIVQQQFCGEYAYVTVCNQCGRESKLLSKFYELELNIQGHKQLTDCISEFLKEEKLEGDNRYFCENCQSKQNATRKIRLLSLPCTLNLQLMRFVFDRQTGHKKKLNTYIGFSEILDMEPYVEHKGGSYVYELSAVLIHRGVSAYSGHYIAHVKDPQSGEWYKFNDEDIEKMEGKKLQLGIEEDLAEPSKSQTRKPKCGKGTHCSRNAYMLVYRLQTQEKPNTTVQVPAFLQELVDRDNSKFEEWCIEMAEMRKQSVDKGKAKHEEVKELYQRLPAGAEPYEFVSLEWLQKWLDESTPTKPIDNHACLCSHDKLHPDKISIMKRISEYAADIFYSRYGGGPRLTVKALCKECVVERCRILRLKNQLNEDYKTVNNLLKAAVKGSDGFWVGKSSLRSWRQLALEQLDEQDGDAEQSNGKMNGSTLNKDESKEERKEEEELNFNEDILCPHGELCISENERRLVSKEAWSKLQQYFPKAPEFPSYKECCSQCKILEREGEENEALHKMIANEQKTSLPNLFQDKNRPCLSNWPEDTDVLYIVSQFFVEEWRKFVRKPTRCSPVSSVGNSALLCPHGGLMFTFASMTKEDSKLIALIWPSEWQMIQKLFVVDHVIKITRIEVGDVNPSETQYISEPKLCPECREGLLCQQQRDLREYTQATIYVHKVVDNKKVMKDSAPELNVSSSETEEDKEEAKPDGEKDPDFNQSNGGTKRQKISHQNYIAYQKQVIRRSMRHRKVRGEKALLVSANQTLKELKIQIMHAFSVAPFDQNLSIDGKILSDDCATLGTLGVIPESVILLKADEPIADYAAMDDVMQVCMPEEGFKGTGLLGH
Outline: as §1

[5] = biological target: T4, USP5 (UniProt P45974)
T4 sequence (whole entry): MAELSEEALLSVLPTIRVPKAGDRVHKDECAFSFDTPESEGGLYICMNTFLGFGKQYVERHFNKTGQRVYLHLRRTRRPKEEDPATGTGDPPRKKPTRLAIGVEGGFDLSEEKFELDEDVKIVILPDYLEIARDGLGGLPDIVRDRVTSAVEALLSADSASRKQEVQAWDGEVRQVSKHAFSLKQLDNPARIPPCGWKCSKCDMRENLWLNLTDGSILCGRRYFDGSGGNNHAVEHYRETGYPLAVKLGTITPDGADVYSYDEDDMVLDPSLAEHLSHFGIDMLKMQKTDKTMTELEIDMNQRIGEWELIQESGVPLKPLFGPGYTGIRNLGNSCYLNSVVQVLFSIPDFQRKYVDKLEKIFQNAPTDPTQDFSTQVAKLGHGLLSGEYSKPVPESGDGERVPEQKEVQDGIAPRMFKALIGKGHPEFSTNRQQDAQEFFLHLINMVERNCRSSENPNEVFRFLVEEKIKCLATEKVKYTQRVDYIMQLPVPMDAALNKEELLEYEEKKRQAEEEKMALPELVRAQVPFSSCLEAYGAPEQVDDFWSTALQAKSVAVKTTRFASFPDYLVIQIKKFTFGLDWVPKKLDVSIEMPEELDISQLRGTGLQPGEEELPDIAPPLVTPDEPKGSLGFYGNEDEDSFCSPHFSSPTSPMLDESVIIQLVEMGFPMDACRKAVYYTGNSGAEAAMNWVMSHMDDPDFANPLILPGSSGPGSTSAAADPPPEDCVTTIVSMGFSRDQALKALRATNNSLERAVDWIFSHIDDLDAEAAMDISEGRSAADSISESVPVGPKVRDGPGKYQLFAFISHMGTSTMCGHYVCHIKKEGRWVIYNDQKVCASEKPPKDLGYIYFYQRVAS
Outline: as §1

[6] = biological target: USP54 (UniProt Q70EL1)
Outline: as §1

[7] = biological target: USP7 (UniProt Q93009)
Outline: as §1

[8] = biological target: T5, USP8 (UniProt P40818)
T5 sequence (whole entry): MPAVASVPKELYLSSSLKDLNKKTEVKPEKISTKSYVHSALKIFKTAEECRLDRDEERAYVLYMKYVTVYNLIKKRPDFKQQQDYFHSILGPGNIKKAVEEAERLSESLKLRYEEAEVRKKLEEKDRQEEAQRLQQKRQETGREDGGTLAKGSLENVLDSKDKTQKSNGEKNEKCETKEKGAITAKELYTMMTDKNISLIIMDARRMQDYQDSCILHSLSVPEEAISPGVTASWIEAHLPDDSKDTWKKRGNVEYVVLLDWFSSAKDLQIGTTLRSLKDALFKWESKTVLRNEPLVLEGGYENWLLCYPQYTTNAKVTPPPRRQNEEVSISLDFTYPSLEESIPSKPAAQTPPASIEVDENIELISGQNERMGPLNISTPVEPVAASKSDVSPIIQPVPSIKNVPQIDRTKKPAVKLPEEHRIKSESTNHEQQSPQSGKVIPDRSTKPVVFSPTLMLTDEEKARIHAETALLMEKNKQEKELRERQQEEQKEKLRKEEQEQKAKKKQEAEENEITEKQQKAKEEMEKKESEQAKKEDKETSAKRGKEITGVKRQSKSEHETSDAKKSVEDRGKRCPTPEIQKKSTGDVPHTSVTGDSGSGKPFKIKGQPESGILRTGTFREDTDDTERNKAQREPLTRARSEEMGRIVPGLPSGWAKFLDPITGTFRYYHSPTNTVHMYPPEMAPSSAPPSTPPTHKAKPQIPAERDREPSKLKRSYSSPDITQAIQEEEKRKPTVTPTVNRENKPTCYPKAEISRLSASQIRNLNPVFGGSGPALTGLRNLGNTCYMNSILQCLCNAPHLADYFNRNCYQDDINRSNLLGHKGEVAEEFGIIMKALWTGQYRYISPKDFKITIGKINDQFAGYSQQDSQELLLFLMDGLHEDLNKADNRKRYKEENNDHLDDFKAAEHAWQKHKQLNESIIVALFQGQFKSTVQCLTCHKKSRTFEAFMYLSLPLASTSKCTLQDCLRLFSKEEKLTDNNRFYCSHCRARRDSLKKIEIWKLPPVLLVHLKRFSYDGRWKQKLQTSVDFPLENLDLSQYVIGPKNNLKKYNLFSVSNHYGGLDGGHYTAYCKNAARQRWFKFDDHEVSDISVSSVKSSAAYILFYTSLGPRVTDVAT
Outline: as §1

Measured: log2 ratio of Biotin-Ahx-Ub-VS probe labelling

USP7, sequence (Q93009 whole entry, looked up): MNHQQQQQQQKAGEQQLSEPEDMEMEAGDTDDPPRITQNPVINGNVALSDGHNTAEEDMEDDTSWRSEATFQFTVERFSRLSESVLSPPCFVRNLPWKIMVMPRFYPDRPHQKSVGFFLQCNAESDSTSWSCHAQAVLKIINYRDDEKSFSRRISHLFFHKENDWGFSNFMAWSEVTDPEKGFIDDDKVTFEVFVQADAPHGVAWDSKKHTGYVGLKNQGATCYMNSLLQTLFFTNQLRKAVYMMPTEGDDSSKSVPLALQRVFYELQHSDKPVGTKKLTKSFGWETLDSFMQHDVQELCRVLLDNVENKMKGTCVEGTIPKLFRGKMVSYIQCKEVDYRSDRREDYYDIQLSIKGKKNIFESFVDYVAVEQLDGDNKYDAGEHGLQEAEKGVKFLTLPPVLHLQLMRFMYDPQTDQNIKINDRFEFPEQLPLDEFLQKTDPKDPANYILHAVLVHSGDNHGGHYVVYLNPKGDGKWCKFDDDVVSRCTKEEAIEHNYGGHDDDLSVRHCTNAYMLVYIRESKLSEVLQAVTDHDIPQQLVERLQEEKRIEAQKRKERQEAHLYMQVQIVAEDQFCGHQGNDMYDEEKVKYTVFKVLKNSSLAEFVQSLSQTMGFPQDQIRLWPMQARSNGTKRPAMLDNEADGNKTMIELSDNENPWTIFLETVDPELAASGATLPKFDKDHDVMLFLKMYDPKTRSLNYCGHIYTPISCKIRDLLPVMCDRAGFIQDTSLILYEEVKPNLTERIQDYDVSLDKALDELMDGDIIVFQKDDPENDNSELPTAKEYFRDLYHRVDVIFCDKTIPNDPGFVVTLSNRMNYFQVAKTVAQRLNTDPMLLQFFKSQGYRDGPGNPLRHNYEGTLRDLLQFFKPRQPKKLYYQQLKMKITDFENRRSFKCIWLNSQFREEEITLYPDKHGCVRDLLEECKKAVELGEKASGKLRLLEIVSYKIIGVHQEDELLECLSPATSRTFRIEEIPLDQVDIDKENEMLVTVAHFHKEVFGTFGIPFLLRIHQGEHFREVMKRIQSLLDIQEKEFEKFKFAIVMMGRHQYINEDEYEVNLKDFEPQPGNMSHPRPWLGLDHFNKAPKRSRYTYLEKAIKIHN
USP46, sequence (P62068 whole entry): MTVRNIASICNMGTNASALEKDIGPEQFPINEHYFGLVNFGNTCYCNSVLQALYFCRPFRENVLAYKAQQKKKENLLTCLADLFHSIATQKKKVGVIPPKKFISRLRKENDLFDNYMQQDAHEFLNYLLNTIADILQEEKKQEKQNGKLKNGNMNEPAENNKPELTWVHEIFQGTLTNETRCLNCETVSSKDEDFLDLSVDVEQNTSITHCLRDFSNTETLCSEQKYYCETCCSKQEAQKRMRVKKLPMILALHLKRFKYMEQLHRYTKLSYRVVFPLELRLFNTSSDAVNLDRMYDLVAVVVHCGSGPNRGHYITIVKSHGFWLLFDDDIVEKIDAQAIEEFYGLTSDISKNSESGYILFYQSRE
USP54, sequence (Q70EL1 whole entry): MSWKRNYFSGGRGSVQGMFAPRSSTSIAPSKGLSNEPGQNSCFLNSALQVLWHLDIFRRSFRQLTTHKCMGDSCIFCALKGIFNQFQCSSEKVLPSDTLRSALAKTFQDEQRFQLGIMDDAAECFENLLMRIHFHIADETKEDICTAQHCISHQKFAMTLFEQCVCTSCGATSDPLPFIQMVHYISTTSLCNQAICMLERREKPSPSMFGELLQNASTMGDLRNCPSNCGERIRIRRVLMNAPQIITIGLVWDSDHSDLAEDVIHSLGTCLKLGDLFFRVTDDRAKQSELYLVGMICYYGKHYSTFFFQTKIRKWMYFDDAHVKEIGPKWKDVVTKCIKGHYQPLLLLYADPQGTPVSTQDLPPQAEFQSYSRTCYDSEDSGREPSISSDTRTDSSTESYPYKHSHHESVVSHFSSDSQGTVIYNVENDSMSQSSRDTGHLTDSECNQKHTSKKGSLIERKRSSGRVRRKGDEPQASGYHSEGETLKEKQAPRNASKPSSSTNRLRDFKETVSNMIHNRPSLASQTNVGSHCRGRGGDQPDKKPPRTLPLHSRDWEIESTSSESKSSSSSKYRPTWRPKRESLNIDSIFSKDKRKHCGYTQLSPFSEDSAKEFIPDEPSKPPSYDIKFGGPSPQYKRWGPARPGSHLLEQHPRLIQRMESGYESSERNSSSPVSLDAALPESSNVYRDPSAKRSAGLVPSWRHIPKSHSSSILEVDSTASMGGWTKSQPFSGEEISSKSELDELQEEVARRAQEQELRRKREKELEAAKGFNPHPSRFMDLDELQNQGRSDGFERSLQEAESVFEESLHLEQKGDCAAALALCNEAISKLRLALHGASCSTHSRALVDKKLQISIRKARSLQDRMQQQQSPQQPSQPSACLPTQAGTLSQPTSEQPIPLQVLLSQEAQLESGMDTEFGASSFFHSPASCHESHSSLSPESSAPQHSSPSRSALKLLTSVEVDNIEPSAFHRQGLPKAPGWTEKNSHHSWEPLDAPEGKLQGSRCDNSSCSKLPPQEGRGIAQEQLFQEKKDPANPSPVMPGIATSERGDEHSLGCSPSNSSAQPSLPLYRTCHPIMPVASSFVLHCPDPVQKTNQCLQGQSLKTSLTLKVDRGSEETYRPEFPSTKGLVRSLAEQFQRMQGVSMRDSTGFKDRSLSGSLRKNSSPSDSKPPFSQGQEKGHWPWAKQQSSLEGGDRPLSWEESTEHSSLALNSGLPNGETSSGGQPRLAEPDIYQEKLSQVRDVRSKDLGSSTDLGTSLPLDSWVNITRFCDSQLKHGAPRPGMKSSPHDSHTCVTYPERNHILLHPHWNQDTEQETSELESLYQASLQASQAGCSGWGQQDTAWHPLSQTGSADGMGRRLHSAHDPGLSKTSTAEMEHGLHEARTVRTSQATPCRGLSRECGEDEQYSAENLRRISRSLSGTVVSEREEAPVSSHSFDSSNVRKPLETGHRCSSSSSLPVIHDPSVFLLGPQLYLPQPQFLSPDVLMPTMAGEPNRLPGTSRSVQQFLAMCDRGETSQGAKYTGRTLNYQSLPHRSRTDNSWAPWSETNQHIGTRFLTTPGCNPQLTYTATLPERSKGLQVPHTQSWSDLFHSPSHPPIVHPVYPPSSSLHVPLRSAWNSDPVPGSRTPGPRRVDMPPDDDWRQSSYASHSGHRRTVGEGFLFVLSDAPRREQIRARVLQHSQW

O=C(CCl)N[C@H]1CCS(=O)(=O)c2ccccc21
inactive: [1] 0.186 | [2] 0.0271 | [3] -0.0612 | [4] -0.022 | [5] -0.472 | [6] -0.274 | [7] -0.346 | [8] -0.0621
